The values below come from PubChem BioAssay AID435001 (Southern Research Specialized Biocontainment Screening …, 2010).

Activity calls are given as the source filed them. No rule for the calls is given here.

The test deals with Large T antigen (Simian virus 40) (UniProt P03070). Description: SV40 TAg ATPase inhibitors, biochemical, ADP-Hunter, purified TAg, synthesized compounds (AID 435001). To be noted: ADP-Hunter fluorescence; series mostly up to 100 µM.
Large T antigen (Simian virus 40), sequence (P03070 whole entry, looked up): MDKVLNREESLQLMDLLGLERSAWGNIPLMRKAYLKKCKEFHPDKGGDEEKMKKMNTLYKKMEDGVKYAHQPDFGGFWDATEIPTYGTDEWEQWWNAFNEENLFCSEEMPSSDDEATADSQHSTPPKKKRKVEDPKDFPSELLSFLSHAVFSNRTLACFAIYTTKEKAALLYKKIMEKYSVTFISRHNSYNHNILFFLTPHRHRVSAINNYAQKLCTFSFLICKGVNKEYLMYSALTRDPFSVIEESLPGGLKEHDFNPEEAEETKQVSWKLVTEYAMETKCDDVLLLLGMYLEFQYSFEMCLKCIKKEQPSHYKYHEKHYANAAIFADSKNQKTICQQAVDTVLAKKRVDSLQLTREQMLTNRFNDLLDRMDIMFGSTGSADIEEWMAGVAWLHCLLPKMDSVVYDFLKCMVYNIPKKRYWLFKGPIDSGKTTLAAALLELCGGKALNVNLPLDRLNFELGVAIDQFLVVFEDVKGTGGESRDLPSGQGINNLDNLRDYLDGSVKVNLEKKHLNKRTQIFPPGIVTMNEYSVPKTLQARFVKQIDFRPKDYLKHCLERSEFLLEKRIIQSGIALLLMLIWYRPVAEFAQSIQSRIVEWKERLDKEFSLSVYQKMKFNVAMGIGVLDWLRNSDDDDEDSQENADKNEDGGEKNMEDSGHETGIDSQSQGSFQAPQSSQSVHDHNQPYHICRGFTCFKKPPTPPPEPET
Consider `COc1ccc(C(C)(C)c2ccc(OC)cc2)cc1`, for which the compound was classed as inactive.

`C=C(c1ccc(OC)cc1)c1ccc(OC)cc1`: the outcome was inactive. Take `COc1ccc(C2(c3ccc(OC)cc3)CC2)cc1`: the outcome was inactive. On to `COc1ccc(C(C)(O)c2ccc(OC)cc2)cc1`, for which the result was inactive.
